The test system of the first test is Plasmodium falciparum. Put plainly: GSK_TCMDC: Inhibition of Plasmodium falciparum 3D7 in whole red blood cells, using parasite LDH activity as an index of growth. Test compounds present at 2uM. It is filed as functional.
For the molecule `CCOc1c(CNCCCNc2cc(O)c3ccccc3n2)cc(I)cc1OC`, the Inhibition is 91%.

With `Cc1nc(N)nc(N)c1-c1ccc(Br)cc1`, the Inhibition turned out to be 98%.

The molecule `COc1ccc2nc(-c3ccccc3)cc(NCCCNc3cc(-c4ccccc4)nc4ccc(OC)cc34)c2c1.Cl` returned an Inhibition of 99%.

`Cc1c2c(nn1-c1ccccc1)C(c1ccccc1)N(c1ccccc1)C2=O` (stereo not given) gave an Inhibition of 92%.

Turning to `O=C(O)C(F)(F)F.OC1CCCN(Cc2cccc(-c3ccc(-c4nc5ccccc5[nH]4)cc3)c2)C1` (stereo not given), the Inhibition is given as 85%.

Turning to `O=C(/C=C/c1ccc(Cl)c(Cl)c1)NCCCCCN1CCC(n2c(=O)[nH]c3ccccc32)CC1`, the Inhibition is reported as 97%.

`Nc1nc(N)c2c(ccc3ccccc32)n1`: the Inhibition is reported as 98%.

`CSc1c(CNCCCNc2cc(=O)c3ccccc3[nH]2)[nH]c2ccccc12` yielded an Inhibition of 87%.

The molecule `Cn1nc(-c2ccc(Cl)cc2)c2cc(C(=O)NCCN3CCOCC3)sc21` yielded an Inhibition of 97%.

As for `CC(=O)N1N=C(c2ccc(Cl)cc2)Sc2c1nc(-c1ccccc1)n2C(C)=O`, the Inhibition worked out at 100%.

`Cc1cccc2nc(-c3ccc(-c4cccc(NC(=O)c5cncn5C)c4)s3)[nH]c12` showed an Inhibition of 100%.

The molecule `CC1(C)N=C(N)N=C(N)N1c1cccc(I)c1.Cl` registered an Inhibition of 95%.

In turn, `CC(C)n1c(C2CCN(CC3CCN(C(=O)/C=C/c4ccc(Cl)c(Cl)c4)CC3)CC2)nc2ccccc21` had an Inhibition of 94%.

In the case of `Cc1ccc(C(=O)Nc2ccc(F)cc2)cc1-c1nc(NC2CC(C)(C)NC(C)(C)C2)nc2c1ccc(=O)n2-c1c(F)cccc1F`, the Inhibition is 89%.

`Br.Cc1cc(C)c(C)c(OCCCON2C(=N)N=C(N)NC2(C)C)c1C` displayed an Inhibition of 94%.

In turn, `O=C(Nc1cccc(C(F)(F)F)c1)c1cccc2nc(C(F)(F)F)[nH]c12` yielded an Inhibition of 100%.

Consider `O=C(Nc1ccc(C(F)(F)F)cc1)NC1CCN(c2ccnc3ccccc23)CC1.O=C(O)C(F)(F)F`, for which the Inhibition was determined as 100%.

Consider `Cc1cc(N[C@@H](CC(C)C)C(=O)NC2CCCC2)nc(NCCc2ccc(F)cc2)n1.O=C(O)C(F)(F)F`, for which the Inhibition is 100%.

Molecule `COc1ccc(CNC2CCN(C)CC2)cc1-c1ccc(S(=O)(=O)NC2CCC2)c(C)c1.O=C(O)C(F)(F)F` gave an Inhibition of 100%.

On to `Br.CCCCCCCNCCNc1cc(C)nc2ccccc12`, for which the Inhibition was found to be 100%.

Molecule `COc1ccc(-c2cccc(NC(=O)c3cccc(C#N)c3)c2)cc1CN1CCCC1.O=C(O)C(F)(F)F` showed an Inhibition of 98%.

In turn, `CN(C)CCN(C)Cc1ccc(-c2ccc3c(Nc4ccc(Oc5ccccn5)cc4)ccnc3c2)o1` showed an Inhibition of 100%.

`O=C(Nc1ccc(F)cc1)N1CCCN(c2ccnc3cc(Cl)ccc23)CC1.O=C(O)C(F)(F)F` displayed an Inhibition of 97%.

Take `OC1(c2ccccc2)c2cc(Cl)ccc2OC1c1nc2c(Cl)ccc(Cl)c2o1` (stereo not given): the Inhibition was determined as 98%.

The molecule `COc1cc(OC)cc(-c2nn(-c3ccc([N+](=O)[O-])cc3Cl)c(=S)n2CC2CCCO2)c1` (stereo not given) gave an Inhibition of 98%.

As to `Cc1cccc2nc(-c3cccc(-c4cccc(NC(=O)CC5NC(=O)c6ccccc65)c4)c3)[nH]c12` (stereo not given), the Inhibition worked out at 92%.

In turn, `c1cncc(NCc2ccc(-c3cc4ccncc4cc3OC3CCNCC3)s2)c1` gave an Inhibition of 100%.

The molecule `CCOC(=O)c1ccc(N(CCCN(CCCN(c2ccc(C(=O)OCC)cc2)S(=O)(=O)c2ccc(C)cc2)CCc2ccc(O)cc2)S(=O)(=O)c2ccc(C)cc2)cc1` registered an Inhibition of 96%.

`N#Cc1ccc(-c2ccc(C(=O)NC3CCN(CCN4CCC(c5cn(CCO)c6ccccc56)CC4)CC3)cc2)cc1` yielded an Inhibition of 100%.

For the molecule `CC(CCCCC(=O)Nc1ccc(C(F)(F)F)cc1)NCC(O)c1cccc(Cl)c1` (stereo not given), the Inhibition came out at 99%.

`COC(=O)C(NC(=O)NC1CCN(c2ccnc(Nc3ccc(F)cc3)n2)C1)c1ccccc1` (stereo not given) had an Inhibition of 87%.

Molecule `COc1cc(C(=O)NCCCN2CCN(c3cccc(Cl)c3)CC2)ccc1-c1nc2cc(Cl)c(F)cc2[nH]1` registered an Inhibition of 100%.

The molecule `O=C(/C=C/c1ccc(Cl)cc1)NCCCCCN1CCN(C(=O)C=Cc2ccc(Cl)c(Cl)c2)CC1.O=C(O)C(F)(F)F` had an Inhibition of 92%.

In turn, `Cc1[nH]c(C)c(-c2ccc(-c3cccc(OC(F)(F)F)c3)nc2)c(=O)c1Cl` gave an Inhibition of 98%.

In turn, `Cc1cc(-c2cnc(N)c(-c3ccc(N4CCN(C)CC4)nc3)c2)cc(C)c1O` came in with an Inhibition of 91%.

In turn, `Cc1cccc2nc(-c3cccc(-c4ccc(C(=O)N5CCCCC5C(C)O)cc4)c3)[nH]c12` (stereo not given) yielded an Inhibition of 100%.

In turn, `CCOC(=O)CC[C@H](NC(=O)c1ccc(NS(=O)(=O)c2ccc(-c3cnc(N)[nH]c3=O)cc2)cc1)C(=O)OCC` gave an Inhibition of 95%.

As for `Cc1[nH]c(C)c(-c2ccc(CCc3ccc(F)cc3F)cc2)c(=O)c1Cl`, the Inhibition was 98%.

As for `CCN(CC)CCNc1c2ccc(Cl)cc2nc2ccc(OC)nc12.Cl`, the Inhibition was determined as 100%.

`Cc1ccc(C(=O)Nc2cccc(-c3ccc(N4CCN(C)CC4)nn3)c2)cc1[N+](=O)[O-]` showed an Inhibition of 99%.

The next test concerns Plasmodium falciparum. Briefly: GSK_TCMDC: Inhibition of Plasmodium falciparum Dd2 in whole red blood cells, using parasite LDH activity as an index of growth. Test compounds present at 2uM. It is filed as functional.
`CCOc1c(CNCCCNc2cc(O)c3ccccc3n2)cc(I)cc1OC`: the Inhibition was found to be 6%.

`Cc1nc(N)nc(N)c1-c1ccc(Br)cc1` displayed an Inhibition of 1%.

Regarding `COc1ccc2nc(-c3ccccc3)cc(NCCCNc3cc(-c4ccccc4)nc4ccc(OC)cc34)c2c1.Cl`, the Inhibition is listed as 99%.

`Cc1c2c(nn1-c1ccccc1)C(c1ccccc1)N(c1ccccc1)C2=O` (stereo not given) showed an Inhibition of 96%.

In turn, `O=C(O)C(F)(F)F.OC1CCCN(Cc2cccc(-c3ccc(-c4nc5ccccc5[nH]4)cc3)c2)C1` (stereo not given) yielded an Inhibition of 16%.

In turn, `O=C(/C=C/c1ccc(Cl)c(Cl)c1)NCCCCCN1CCC(n2c(=O)[nH]c3ccccc32)CC1` gave an Inhibition of 0%.

`Nc1nc(N)c2c(ccc3ccccc32)n1` registered an Inhibition of 20%.

`CSc1c(CNCCCNc2cc(=O)c3ccccc3[nH]2)[nH]c2ccccc12` displayed an Inhibition of 21%.

Turning to `Cn1nc(-c2ccc(Cl)cc2)c2cc(C(=O)NCCN3CCOCC3)sc21`, the Inhibition is 29%.

In turn, `CC(=O)N1N=C(c2ccc(Cl)cc2)Sc2c1nc(-c1ccccc1)n2C(C)=O` returned an Inhibition of 81%.

`Cc1cccc2nc(-c3ccc(-c4cccc(NC(=O)c5cncn5C)c4)s3)[nH]c12` returned an Inhibition of 16%.

Molecule `CC1(C)N=C(N)N=C(N)N1c1cccc(I)c1.Cl` displayed an Inhibition of 85%.

The molecule `CC(C)n1c(C2CCN(CC3CCN(C(=O)/C=C/c4ccc(Cl)c(Cl)c4)CC3)CC2)nc2ccccc21` came in with an Inhibition of 7%.

On to `Cc1ccc(C(=O)Nc2ccc(F)cc2)cc1-c1nc(NC2CC(C)(C)NC(C)(C)C2)nc2c1ccc(=O)n2-c1c(F)cccc1F`, for which the Inhibition came to 96%.

`Br.Cc1cc(C)c(C)c(OCCCON2C(=N)N=C(N)NC2(C)C)c1C` showed an Inhibition of 95%.

In turn, `O=C(Nc1cccc(C(F)(F)F)c1)c1cccc2nc(C(F)(F)F)[nH]c12` displayed an Inhibition of 98%.

For `O=C(Nc1ccc(C(F)(F)F)cc1)NC1CCN(c2ccnc3ccccc23)CC1.O=C(O)C(F)(F)F`, the Inhibition was found to be 62%.

In the case of `Cc1cc(N[C@@H](CC(C)C)C(=O)NC2CCCC2)nc(NCCc2ccc(F)cc2)n1.O=C(O)C(F)(F)F`, the Inhibition is given as 47%.

In the case of `COc1ccc(CNC2CCN(C)CC2)cc1-c1ccc(S(=O)(=O)NC2CCC2)c(C)c1.O=C(O)C(F)(F)F`, the Inhibition is listed as 96%.

Molecule `Br.CCCCCCCNCCNc1cc(C)nc2ccccc12` had an Inhibition of 99%.

Molecule `COc1ccc(-c2cccc(NC(=O)c3cccc(C#N)c3)c2)cc1CN1CCCC1.O=C(O)C(F)(F)F` had an Inhibition of 32%.

For the molecule `CN(C)CCN(C)Cc1ccc(-c2ccc3c(Nc4ccc(Oc5ccccn5)cc4)ccnc3c2)o1`, the Inhibition worked out at 100%.

`O=C(Nc1ccc(F)cc1)N1CCCN(c2ccnc3cc(Cl)ccc23)CC1.O=C(O)C(F)(F)F` showed an Inhibition of 16%.

In the case of `OC1(c2ccccc2)c2cc(Cl)ccc2OC1c1nc2c(Cl)ccc(Cl)c2o1` (stereo not given), the Inhibition is reported as 89%.

Regarding `COc1cc(OC)cc(-c2nn(-c3ccc([N+](=O)[O-])cc3Cl)c(=S)n2CC2CCCO2)c1` (stereo not given), the Inhibition was 98%.

`Cc1cccc2nc(-c3cccc(-c4cccc(NC(=O)CC5NC(=O)c6ccccc65)c4)c3)[nH]c12` (stereo not given) had an Inhibition of 49%.

The molecule `c1cncc(NCc2ccc(-c3cc4ccncc4cc3OC3CCNCC3)s2)c1` gave an Inhibition of 19%.

As for `CCOC(=O)c1ccc(N(CCCN(CCCN(c2ccc(C(=O)OCC)cc2)S(=O)(=O)c2ccc(C)cc2)CCc2ccc(O)cc2)S(=O)(=O)c2ccc(C)cc2)cc1`, the Inhibition is 74%.

On to `N#Cc1ccc(-c2ccc(C(=O)NC3CCN(CCN4CCC(c5cn(CCO)c6ccccc56)CC4)CC3)cc2)cc1`, for which the Inhibition came out at 79%.

With `CC(CCCCC(=O)Nc1ccc(C(F)(F)F)cc1)NCC(O)c1cccc(Cl)c1` (stereo not given), the Inhibition is 92%.

Turning to `COC(=O)C(NC(=O)NC1CCN(c2ccnc(Nc3ccc(F)cc3)n2)C1)c1ccccc1` (stereo not given), the Inhibition is 8%.

For `COc1cc(C(=O)NCCCN2CCN(c3cccc(Cl)c3)CC2)ccc1-c1nc2cc(Cl)c(F)cc2[nH]1`, the Inhibition is 81%.

As for `O=C(/C=C/c1ccc(Cl)cc1)NCCCCCN1CCN(C(=O)C=Cc2ccc(Cl)c(Cl)c2)CC1.O=C(O)C(F)(F)F`, the Inhibition turned out to be 0%.

`Cc1[nH]c(C)c(-c2ccc(-c3cccc(OC(F)(F)F)c3)nc2)c(=O)c1Cl` gave an Inhibition of 97%.

With `Cc1cc(-c2cnc(N)c(-c3ccc(N4CCN(C)CC4)nc3)c2)cc(C)c1O`, the Inhibition is given as 33%.

Consider `Cc1cccc2nc(-c3cccc(-c4ccc(C(=O)N5CCCCC5C(C)O)cc4)c3)[nH]c12` (stereo not given), for which the Inhibition worked out at 91%.

The molecule `CCOC(=O)CC[C@H](NC(=O)c1ccc(NS(=O)(=O)c2ccc(-c3cnc(N)[nH]c3=O)cc2)cc1)C(=O)OCC` returned an Inhibition of 2%.

For the molecule `Cc1[nH]c(C)c(-c2ccc(CCc3ccc(F)cc3F)cc2)c(=O)c1Cl`, the Inhibition is given as 97%.

`CCN(CC)CCNc1c2ccc(Cl)cc2nc2ccc(OC)nc12.Cl` registered an Inhibition of 99%.

In turn, `Cc1ccc(C(=O)Nc2cccc(-c3ccc(N4CCN(C)CC4)nn3)c2)cc1[N+](=O)[O-]` yielded an Inhibition of 40%.

In general, Inhibition refers to how much of the control response was suppressed. Low values mean a response near the control, high ones a response far below the control.

The record behind these values is ChEMBL document CHEMBL1157539, “Thousands of chemical starting points for antimalarial lead identification” (Nature, 2010).
